Test results from PubChem BioAssay (EPA / NIEHS).
Results filed as inconclusive are left out. Activity calls are given as the source filed them. The calls were made as follows, unless noted: active = hit-call score of the fitted dose curve at least 0.9, where 1 is the maximum; inconclusive = response in the unintended direction; inactive = score below 0.9.

Experiments:
[1] = target: Estrogen receptor beta (Homo sapiens) (UniProt Q92731); test: OT_ER_ERbERb_1440: Odyssey Thera (OT) 24-hour HEK293T Protein-Complementation Assay for Estrogen Receptor-beta/-beta Homodimer (AID 2283380);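 also: fluorescence gain from ER beta LBD homodimer complementation read by laser scanning cytometry; scored as signal increase over DMSO baseline for both agonists and antagonists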
Summary of the method: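 HEK293T cells stably expressing human ER-beta LBD (aa 310-547) PCA homodimer pair, dosed 24 h; formaldehyde-fixed, Draq5-stained. Readout: increase in nuclear (agonist) or nuclear plus cytoplasmic (antagonist) fluorescence intensity versus DMSO, gain-of-signal fitting.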

[2] = target: Estrogen receptor (Homo sapiens) (UniProt P03372); test: OT_ERa_GFPERaERE_0480: Odyssey Thera (OT) 8-hour HeLa Transcription Induction Assay for Estrogen Receptor (AID 2283381; active = hit-call score of the fitted dose curve at least 0.9, where 1 is the maximum; inactive = score below 0.9)
Summary of the method: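 Cells (HeLa) receive compound; after 8 h, reporter fluorescence is imaged and quantified by high-content analysis. Gain-of-signal relative to DMSO gives the endpoint.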

[3] = target: Bile acid receptor (Homo sapiens) (UniProt Q96RI1); test: OT_FXR_FXRSRC1_0480: Odyssey Thera (OT) 8-hour HEK293T Protein-Complementation Assay for Farnesoid X receptor/SRC-1 Co-activator (AID 2283383)
Summary of the method: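 Co-activator recruitment to FXR was measured in living HEK293T cells, where interaction of the two fused partners restored an active fluorescent reporter. Signal gain after 8 h treatment was referenced to DMSO.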

[4] = target: Bile acid receptor (Homo sapiens) (UniProt Q96RI1); test: OT_FXR_FXRSRC1_1440: Odyssey Thera (OT) 24-hour HEK293T Protein-Complementation Assay for Farnesoid X receptor/SRC-1 Co-activator (AID 2283384)
Summary of the method: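 Cell-based binding reporter: interaction of FXR with SRC-1 brings reporter fragments together, giving a fluorescence signal read 24 h after dosing of HEK293T cells.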

[5] = target: Retinoic acid receptor RXR-alpha (Homo sapiens) (UniProt P19793); test: OT_NURR1_NURR1RXRa_1440: Odyssey Thera (OT) 24-hour HEK293T Protein Complementation Assay for Nurr1/retinoid X receptor (RXR) (AID 2283386)
Summary of the method: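 Measured as fluorescence from a reconstituted split reporter, this 24 h HEK293T complementation assay scores compound-induced gain of Nurr1/RXRα association relative to DMSO.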

[6] = target: Peroxisome proliferator-activated receptor gamma (Homo sapiens) (UniProt P37231); test: OT_PPARg_PPARgSRC1_0480: Odyssey Thera (OT) 8-hour Protein-Complementation Assay for Peroxisome Proliferator-activated Receptor Gamma / SRC-1 Co-activator (AID 2283387);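 also: nuclear to cytoplasmic split Venus YFP fluorescence ratio reporting PPARg SRC-1 interaction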
Summary of the method: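 Read-out: 488 nm N/C fluorescence ratio from complemented Venus YFP fragments, ≥350 cells per image, gain-of-signal fitted against DMSO baseline. Fusions of PPARg/SRC-1 with IFP1/IFP2 expressed transiently in HEK293T; compounds applied 8 h.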

[7] = target: Peroxisome proliferator-activated receptor gamma (Homo sapiens) (UniProt P37231); test: OT_PPARg_PPARgSRC1_1440: Odyssey Thera (OT) 24-hour Protein-Complementation Assay for Peroxisome Proliferator-activated Receptor Gamma/ SRC-1 Co-activator (AID 2283388);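 also: nuclear to cytoplasmic ratio of reconstituted Venus YFP fluorescence in fixed imaged cells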
Summary of the method: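 Cells carrying the PPARg/SRC-1 fragment-complementation reporter receive compound for 24 hours, are fixed and counterstained with Draq5, then imaged. Increased nuclear relative to cytoplasmic YFP fluorescence above DMSO baseline indicates binding activity.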

[8] = target: Agonist Androgen Response Element (ARE), AR (gene 367) (UniProt P10275); test: OT_AR_ARELUC_AG_1440: Odyssey Thera (OT) 24-hour CHO-K1 Luciferase Assay for Agonist Androgen Response Element (ARE) (AID 2283379)
Summary of the method: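 Seed CHO-K1 cells; dose compounds for 24 h; add D-luciferin plus ATP in PBS; read luminescence. Signal increase relative to vehicle defines agonist activity, with at least 3 replicate wells per sample.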

[9] = target: Retinoic acid receptor RXR-alpha (Homo sapiens) (UniProt P19793); test: OT_NURR1_NURR1RXRa_0480: Odyssey Thera (OT) 8-hour HEK293T Protein Complementation Assay for Nurr1/retinoid X receptor (RXR) (AID 2283385)
Summary of the method: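 Compounds are applied to HEK293T cells carrying Nurr1 and RXRα linked to reporter fragments. After 8 h, fluorescence intensity reports heterodimer formation, with DMSO as baseline.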

[10] = CEETOX_H295R_11DCORT: CeeTox H295R High-throughput Steroidogenesis Assay for 11-Deoxycortisol (11DCORT) (AID 2283432; active = hit-call score of the fitted dose curve at least 0.9, where 1 is the maximum; inactive = score below 0.9); conditions: actives raise or lower the signal
Summary of the method: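 H295R cells; 10 uM forskolin prestim 48 h; compound in 0.1% DMSO 48 h; media extracted with MTBE; 11-deoxycortisol by LC-MS/MS, 7-point standard curve; gain/loss vs DMSO baseline; viability by MTT in same wells.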

[11] = CEETOX_H295R_OHPREG: CeeTox H295R High-throughput Steroidogenesis Assay for OH-Pregnenolone (OHPREG) (AID 2283434; active = hit-call score of the fitted dose curve at least 0.9, where 1 is the maximum; inactive = score below 0.9); conditions: actives raise or lower the signal
Summary of the method: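 Human adrenal H295R cells were prestimulated 48 h with 10 uM forskolin, then exposed 48 h to chemical in 0.1% DMSO. Medium 17alpha-hydroxypregnenolone was quantified by HPLC-MS/MS after MTBE extraction; bidirectional fitting versus DMSO baseline.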

[12] = CEETOX_H295R_ANDR: CeeTox H295R High-throughput Steroidogenesis Assay for Androstenedione (ANDR) (AID 2283436; active = hit-call score of the fitted dose curve at least 0.9, where 1 is the maximum; inactive = score below 0.9); conditions: actives raise or lower the signal
Summary of the method: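 H295R human adrenal cells (passages ≤10) were exposed to test chemicals for 48 h; androstenedione in medium was MTBE-extracted and quantified by HPLC-MS/MS against a 7-point standard curve. Bidirectional fitting used DMSO as baseline.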

[13] = CEETOX_H295R_CORTIC: CeeTox H295R High-throughput Steroidogenesis Assay for Corticosterone (CORTIC) (AID 2283437; active = hit-call score of the fitted dose curve at least 0.9, where 1 is the maximum; inactive = score below 0.9;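 also: corticosterone secreted into medium quantified by mass spectrometry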); conditions: actives raise or lower the signal
Summary of the method: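 H295R cells were prestimulated 48 h with 10 uM forskolin, then exposed 48 h to test chemical in 0.1% DMSO. Medium corticosterone was MTBE-extracted and quantified by HPLC-MS/MS; bidirectional fit versus DMSO baseline.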

[14] = CEETOX_H295R_CORTISOL: CeeTox H295R High-throughput Steroidogenesis Assay for Cortisol (AID 2283438; active = hit-call score of the fitted dose curve at least 0.9, where 1 is the maximum; inactive = score below 0.9;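 also: cortisol secreted into medium quantified by LC-MS/MS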); conditions: actives raise or lower the signal
Summary of the method: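 Human adrenocortical H295R cells (passage ≤10) received test chemicals for 48 h after forskolin priming. Secreted cortisol was measured by LC-MS/MS.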

[15] = CEETOX_H295R_DOC: CeeTox H295R High-throughput Steroidogenesis Assay for DOC (AID 2283439; active = hit-call score of the fitted dose curve at least 0.9, where 1 is the maximum; inactive = score below 0.9); conditions: actives raise or lower the signal
Summary of the method: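 Secreted DOC was quantified from H295R media by HPLC-MS/MS after 48 h chemical exposure following 48 h forskolin (10 uM) prestimulation. Values were fitted in both directions relative to DMSO, the negative control and baseline.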

[16] = CEETOX_H295R_ESTRADIOL: CeeTox H295R High-throughput Steroidogenesis Assay for Estradiol (AID 2283440; active = hit-call score of the fitted dose curve at least 0.9, where 1 is the maximum; inactive = score below 0.9;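 also: estradiol secreted into medium quantified by LC-MS/MS after dansyl derivatisation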); conditions: actives raise or lower the signal
Summary of the method: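 Readout is estradiol in conditioned medium, quantified by reverse-phase HPLC-MS/MS against a 7-point standard curve. Cells: H295R, forskolin-stimulated, then dosed 48 h in 0.1% DMSO; activity fitted in both directions relative to DMSO.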

[17] = CEETOX_H295R_ESTRONE: CeeTox H295R High-throughput Steroidogenesis Assay for Estrone (AID 2283441; active = hit-call score of the fitted dose curve at least 0.9, where 1 is the maximum; inactive = score below 0.9;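 also: estrone secreted into medium measured by LC-MS/MS after dansyl derivatization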); conditions: actives raise or lower the signal
Summary of the method: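 H295R cells; 48 h forskolin (10 uM) prestimulation; 48 h compound exposure, 0.1% DMSO final. Medium estrone: MTBE extraction, dansyl derivatization, HPLC-MS/MS. Bidirectional fit vs DMSO.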

Measured: AC50

Bile acid receptor (Homo sapiens), sequence (Q96RI1 whole entry, looked up, the tested form may be a part): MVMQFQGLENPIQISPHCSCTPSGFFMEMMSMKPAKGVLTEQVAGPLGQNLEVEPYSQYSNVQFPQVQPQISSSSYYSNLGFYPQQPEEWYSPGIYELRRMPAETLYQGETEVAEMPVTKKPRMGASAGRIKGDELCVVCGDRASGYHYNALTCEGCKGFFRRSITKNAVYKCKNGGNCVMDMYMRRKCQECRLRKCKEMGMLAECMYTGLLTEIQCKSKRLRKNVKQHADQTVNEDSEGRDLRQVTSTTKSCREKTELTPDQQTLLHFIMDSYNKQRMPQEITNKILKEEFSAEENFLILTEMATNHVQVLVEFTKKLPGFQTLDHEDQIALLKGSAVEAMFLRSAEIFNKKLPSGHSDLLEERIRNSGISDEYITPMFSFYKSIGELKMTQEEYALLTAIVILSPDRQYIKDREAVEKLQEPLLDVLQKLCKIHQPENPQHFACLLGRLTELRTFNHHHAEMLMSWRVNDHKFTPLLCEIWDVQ
Estrogen receptor beta (Homo sapiens), sequence (Q92731 whole entry, looked up, the tested form may be a part): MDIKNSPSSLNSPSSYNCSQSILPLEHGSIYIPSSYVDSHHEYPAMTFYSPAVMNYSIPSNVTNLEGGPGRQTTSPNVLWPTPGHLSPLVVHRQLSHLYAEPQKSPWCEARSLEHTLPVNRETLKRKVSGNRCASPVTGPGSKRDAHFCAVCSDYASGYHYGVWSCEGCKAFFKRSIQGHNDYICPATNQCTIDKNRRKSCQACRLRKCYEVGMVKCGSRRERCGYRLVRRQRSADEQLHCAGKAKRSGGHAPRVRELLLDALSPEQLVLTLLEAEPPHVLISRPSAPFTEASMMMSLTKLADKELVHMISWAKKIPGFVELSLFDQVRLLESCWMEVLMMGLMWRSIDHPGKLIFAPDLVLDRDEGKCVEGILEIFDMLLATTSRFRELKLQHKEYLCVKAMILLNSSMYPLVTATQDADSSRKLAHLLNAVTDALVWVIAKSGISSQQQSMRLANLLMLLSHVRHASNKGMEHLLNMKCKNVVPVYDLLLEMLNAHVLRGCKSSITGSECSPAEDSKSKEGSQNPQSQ
Agonist Androgen Response Element (ARE), AR (gene 367), sequence (P10275 whole entry, looked up): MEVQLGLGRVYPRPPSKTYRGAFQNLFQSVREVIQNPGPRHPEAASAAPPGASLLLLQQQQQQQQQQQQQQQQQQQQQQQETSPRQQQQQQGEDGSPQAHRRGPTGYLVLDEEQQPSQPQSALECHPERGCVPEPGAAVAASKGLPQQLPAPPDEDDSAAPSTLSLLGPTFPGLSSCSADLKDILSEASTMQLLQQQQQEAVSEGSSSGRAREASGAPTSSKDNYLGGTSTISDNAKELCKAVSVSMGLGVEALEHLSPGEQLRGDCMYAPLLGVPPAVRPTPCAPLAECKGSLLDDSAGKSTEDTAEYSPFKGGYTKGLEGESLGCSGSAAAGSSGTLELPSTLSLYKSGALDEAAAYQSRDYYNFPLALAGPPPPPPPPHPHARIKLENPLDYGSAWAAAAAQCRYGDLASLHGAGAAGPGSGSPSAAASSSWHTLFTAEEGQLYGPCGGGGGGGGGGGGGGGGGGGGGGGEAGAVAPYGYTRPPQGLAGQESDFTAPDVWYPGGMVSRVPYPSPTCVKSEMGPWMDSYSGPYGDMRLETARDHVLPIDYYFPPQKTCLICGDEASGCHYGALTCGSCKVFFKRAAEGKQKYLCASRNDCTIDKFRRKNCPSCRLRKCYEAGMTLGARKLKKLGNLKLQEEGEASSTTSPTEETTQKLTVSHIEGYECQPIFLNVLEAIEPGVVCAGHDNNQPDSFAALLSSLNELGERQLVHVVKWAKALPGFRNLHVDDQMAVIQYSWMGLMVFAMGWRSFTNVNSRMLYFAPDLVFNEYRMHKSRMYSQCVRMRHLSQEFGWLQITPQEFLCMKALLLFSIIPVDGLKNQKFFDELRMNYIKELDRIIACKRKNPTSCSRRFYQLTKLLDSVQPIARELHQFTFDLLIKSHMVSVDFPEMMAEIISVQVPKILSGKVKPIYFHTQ
Peroxisome proliferator-activated receptor gamma (Homo sapiens), sequence (P37231 whole entry, looked up, the tested form may be a part): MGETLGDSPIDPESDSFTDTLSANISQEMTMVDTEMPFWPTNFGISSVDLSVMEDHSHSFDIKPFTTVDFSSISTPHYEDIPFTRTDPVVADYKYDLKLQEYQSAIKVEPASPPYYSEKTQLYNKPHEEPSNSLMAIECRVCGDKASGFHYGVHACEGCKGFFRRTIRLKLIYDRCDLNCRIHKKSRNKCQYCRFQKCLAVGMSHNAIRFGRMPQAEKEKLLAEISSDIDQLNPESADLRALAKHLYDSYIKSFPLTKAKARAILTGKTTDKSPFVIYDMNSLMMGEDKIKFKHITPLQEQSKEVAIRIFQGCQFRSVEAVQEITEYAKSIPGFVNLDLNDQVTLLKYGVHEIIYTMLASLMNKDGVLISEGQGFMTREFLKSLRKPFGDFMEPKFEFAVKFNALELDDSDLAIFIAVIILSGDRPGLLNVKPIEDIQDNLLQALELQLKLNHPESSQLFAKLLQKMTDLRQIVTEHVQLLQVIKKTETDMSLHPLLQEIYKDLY
Retinoic acid receptor RXR-alpha (Homo sapiens), sequence (P19793 whole entry, looked up, the tested form may be a part): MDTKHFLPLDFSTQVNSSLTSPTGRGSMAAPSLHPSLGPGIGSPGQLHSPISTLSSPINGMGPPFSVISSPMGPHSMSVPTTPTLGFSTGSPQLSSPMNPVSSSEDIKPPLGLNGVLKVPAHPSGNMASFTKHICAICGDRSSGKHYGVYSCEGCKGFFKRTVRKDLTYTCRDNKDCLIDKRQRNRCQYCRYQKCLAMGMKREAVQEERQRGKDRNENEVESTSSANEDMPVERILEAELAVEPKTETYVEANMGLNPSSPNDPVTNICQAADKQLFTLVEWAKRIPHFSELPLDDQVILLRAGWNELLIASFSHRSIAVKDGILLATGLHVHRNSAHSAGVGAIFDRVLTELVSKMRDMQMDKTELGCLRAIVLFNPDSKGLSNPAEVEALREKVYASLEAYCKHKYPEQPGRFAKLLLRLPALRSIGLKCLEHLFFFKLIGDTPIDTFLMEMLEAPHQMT
Estrogen receptor (Homo sapiens), sequence (P03372 whole entry, looked up): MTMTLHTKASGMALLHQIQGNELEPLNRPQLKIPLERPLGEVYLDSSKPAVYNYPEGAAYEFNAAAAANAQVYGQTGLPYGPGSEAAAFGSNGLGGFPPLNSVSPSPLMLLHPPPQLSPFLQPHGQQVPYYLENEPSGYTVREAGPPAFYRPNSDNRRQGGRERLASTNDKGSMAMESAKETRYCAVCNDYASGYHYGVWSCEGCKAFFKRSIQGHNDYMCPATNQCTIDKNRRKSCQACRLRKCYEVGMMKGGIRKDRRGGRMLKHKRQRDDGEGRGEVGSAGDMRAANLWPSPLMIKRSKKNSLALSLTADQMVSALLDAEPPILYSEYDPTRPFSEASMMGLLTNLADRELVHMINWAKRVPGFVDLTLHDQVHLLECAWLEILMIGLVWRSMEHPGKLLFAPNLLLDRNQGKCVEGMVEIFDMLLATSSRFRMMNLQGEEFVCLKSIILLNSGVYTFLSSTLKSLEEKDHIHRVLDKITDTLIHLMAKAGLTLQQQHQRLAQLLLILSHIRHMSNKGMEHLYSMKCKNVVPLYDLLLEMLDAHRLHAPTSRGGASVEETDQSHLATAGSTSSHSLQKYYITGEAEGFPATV

CCCCCCCCCCCCCC(=O)O
active: [4] 81.8 µM
inactive: [1] | [2] | [3] | [5] | [6] | [7]

COc1ccc(O)cc1
inactive: [8] | [1] | [6] | [7]
active: [5] 44.6 µM

BrC1CCC(Br)C(Br)CCC(Br)C(Br)CCC1Br (configuration not stated)
inactive: [8] | [1] | [2] | [9] | [5] | [6] | [7]
active: [3] 18.2 µM | [4] 17.4 µM

O=c1cc(-c2ccccc2)oc2cc(O)cc(O)c12
active: [1] 11 µM | [13] 5.66 µM | [15] 12.2 µM
not listed: [2] | [3] | [4] | [16] | [17]
inactive: all other assays above

OCCOCCOCCOCCO
inactive: [1] | [2] | [9] | [5]

CCN(CC)c1ccc(C(=C2C=CC(=[N+](CC)CC)C=C2)c2ccc(S(=O)(=O)O)cc2S(=O)(=O)[O-])cc1
inactive: [8] | [1] | [6] | [7]

CCCOCC(C)O (configuration not stated)
inactive: [8] | [6] | [7]

C[Si](O[Si](C)(C)C)O[Si](C)(C)C
inactive: [8] | [1] | [9] | [5] | [6] | [7]

CCCCCCCCC
inactive: [1] | [2] | [5] | [6] | [7]

CCCCCCCCCC=O
inactive: [1] | [2] | [9] | [5] | [6] | [7]

O=C1c2ccccc2C(=O)N1SC1CCCCC1
inactive: [1] | [2]

CCCCc1ccc(N)cc1
inactive: [1] | [2] | [5] | [6] | [7]

c1ccc2[nH]ccc2c1
inactive: [8] | [1] | [9] | [5] | [6] | [7]

C=C(C)C(=O)O
inactive: [1] | [2] | [9] | [6] | [7]

CC(C)c1cccc(O)c1
active: [1] 33.5 µM
not listed: [3] | [4] | [8] | [12]
inactive: all other assays above

CCCCCCCCCCCCCCCC(=O)OC[C@H](O)[C@H]1OC(=O)C(O)=C1O
inactive: [8] | [2] | [9] | [6] | [7]
active: [5] 84.2 µM

CC(C)(N)CO
inactive: [1] | [2] | [4] | [6] | [7]

CCC/C=C/C=O
inactive: [8] | [1] | [2] | [6] | [7]

O=C[C@@H](O)[C@H](O)[C@H](O)CO
active: [8] 1.26 µM
inactive: [1] | [9] | [5] | [6] | [7]

Cc1ccc(S)cc1
inactive: [1] | [2] | [6] | [7]
active: [9] 79.4 µM | [5] 79.8 µM

OCCN1CCNCC1
inactive: [1] | [2] | [3] | [4] | [9] | [5] | [6] | [7]

CCN(CC)c1ccc2c(-c3ccccc3C(=O)O)c3ccc(=[N+](CC)CC)cc-3oc2c1
inactive: [2]
active: [1] 12.2 µM | [3] 35.2 µM | [4] 38.9 µM | [9] 12.7 µM | [5] 16.1 µM | [6] 12.2 µM | [7] 12 µM

CCCCOCCOCCOCCOCCO
inactive: [1] | [2] | [9] | [5] | [6] | [7]

NCCCN1CCOCC1
inactive: [1] | [2] | [3] | [9] | [6] | [7]

CCCCCCCCC=O
inactive: [1] | [2] | [4] | [9] | [5] | [6] | [7]

O=Nc1ccc(Nc2ccccc2)cc1
active: [2] 72.3 µM | [9] 0.707 µM
inactive: [8] | [1] | [3] | [6] | [7]

c1ccc(CCCc2ccccn2)cc1
active: [3] 50 µM
inactive: [1] | [2] | [4] | [9] | [6] | [7] | [11] | [16] | [17]
